Autofluor counter: flagged as autofluorescent in microsphere protease counterscreen; actives 3.1% (n = 360,000); fluorescence intensity (test concentration not listed); compound autofluorescence counterscreen, microsphere flow cytometry; hits give high values; in the data active = fluorescence intensity above about 16000; inconclusive = no clear call, values can overlap the other calls
Anthrax LF inh2: Bacillus anthracis LF protease inhibitors, primary screen, biochemical, multiplex microsphere, MLPCN library; Lethal factor (Bacillus anthracis), P15917; multiplex microsphere protease cleavage assay; inhibition, % at 10 µM; actives 0.12% (n = 360,000); AID 588501, 2011
Target sequence (P15917 whole entry, looked up): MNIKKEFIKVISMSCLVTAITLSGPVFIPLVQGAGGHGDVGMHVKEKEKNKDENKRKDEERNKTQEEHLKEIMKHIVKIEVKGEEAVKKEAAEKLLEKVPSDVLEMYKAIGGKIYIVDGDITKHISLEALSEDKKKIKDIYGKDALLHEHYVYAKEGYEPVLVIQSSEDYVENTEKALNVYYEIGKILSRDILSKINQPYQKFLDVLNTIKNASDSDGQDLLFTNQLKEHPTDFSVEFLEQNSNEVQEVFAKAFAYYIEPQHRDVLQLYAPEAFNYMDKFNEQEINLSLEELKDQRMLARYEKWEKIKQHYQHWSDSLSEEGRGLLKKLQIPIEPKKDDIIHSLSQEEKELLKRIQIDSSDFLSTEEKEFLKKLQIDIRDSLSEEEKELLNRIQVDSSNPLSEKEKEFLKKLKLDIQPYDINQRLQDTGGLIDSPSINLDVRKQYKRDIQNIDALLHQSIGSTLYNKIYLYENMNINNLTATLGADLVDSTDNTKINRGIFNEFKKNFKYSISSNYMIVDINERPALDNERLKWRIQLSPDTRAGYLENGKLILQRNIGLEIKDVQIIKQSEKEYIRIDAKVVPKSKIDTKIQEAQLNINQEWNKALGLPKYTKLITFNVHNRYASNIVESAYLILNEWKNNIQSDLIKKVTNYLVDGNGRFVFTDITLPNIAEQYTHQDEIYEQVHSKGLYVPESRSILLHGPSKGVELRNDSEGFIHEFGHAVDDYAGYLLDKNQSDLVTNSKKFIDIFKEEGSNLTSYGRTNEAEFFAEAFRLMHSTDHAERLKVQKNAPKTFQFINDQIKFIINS
BoNT A protease: BoNT/A light chain protease inhibitors, primary screen, biochemical, flow cytometry, MLPCN library. multiplex microsphere protease substrate cleavage. inhibition, % at 10 µM. actives 0.17% (n = 360,000)
BoNT-F LC inh: BoNT/F light chain protease inhibitors, primary screen, biochemical, flow cytometry, MLPCN library; inhibition, % at 10 µM; Botulinum neurotoxin type F light chain protease (Clostridium botulinum); Multiplex microsphere protease cleavage assay; actives 0.22% (n = 360,000); in the data active = inhibition above about 35%, passing the limit was not always enough; inconclusive = no clear call, values can overlap the other calls
Numbers stand for hits. Only some compounds are listed: those with a hit (about 3.5% of all), similar ones and a draw of the others. Rule as the data show it, unless noted: active = inhibition above about 30%; inconclusive = no clear call, values can overlap the other calls; inactive = below that.

For CCCCCCOc1cccc(N)c1 the results were Autofluor counter 22320, Anthrax LF inh2 inactive, BoNT A protease inactive and BoNT-F LC inh inactive.
For O=C(CSc1nc2ccccc2c(=O)n1Cc1ccco1)N1CCCCCC1 the results were Autofluor counter 21631, Anthrax LF inh2 inactive, BoNT A protease inconclusive and BoNT-F LC inh inactive.
For O=C(c1ccco1)N1CCN(c2ccc(S(=O)(=O)N3CCCC3)cc2)CC1 the results were Autofluor counter 22603, Anthrax LF inh2 inactive, BoNT A protease inactive and BoNT-F LC inh inactive.
CN(c1ccc(C(=O)NCc2ccc3c(c2)OCO3)cc1)S(C)(=O)=O was read as Autofluor counter 22044, Anthrax LF inh2 inactive, BoNT A protease inactive and BoNT-F LC inh inactive.
For Cc1ccccc1N1CCN(C2CCCN(C(=O)CCC3(C)CC3)C2)CC1 (stereo not drawn) the results were Autofluor counter inactive, Anthrax LF inh2 inactive, BoNT A protease inactive and BoNT-F LC inh inactive.
Screening Cn1nc(-c2ccc(N3CCCCC3)c(NC(=O)c3ccco3)c2)c2ccccc2c1=O returned Autofluor counter 23305, Anthrax LF inh2 inactive, BoNT A protease inconclusive and BoNT-F LC inh inactive.
`Cc1ccc(CNC(=O)c2cc3c(=O)n4ccccc4nc3n(Cc3ccco3)c2=N)cc1` gave Autofluor counter inactive, Anthrax LF inh2 inactive, BoNT A protease inactive and BoNT-F LC inh inactive.
Screening O=C(Cc1ccc(S(=O)(=O)N2CCOCC2)s1)N1CCN(S(=O)(=O)c2cccc(Cl)c2)CC1 returned Autofluor counter inconclusive, Anthrax LF inh2 inactive, BoNT A protease inactive and BoNT-F LC inh inactive.
For COc1cccc(-c2oc3c(c2C(=O)OCCN2CCCCC2)C(O)CCC3)c1 (stereo not drawn) the results were Autofluor counter inactive, Anthrax LF inh2 inactive, BoNT A protease inactive and BoNT-F LC inh inactive.
`NS(=O)(=O)c1cc(C(=O)OCC(=O)N2CCOCC2)ccc1Cl` gave Autofluor counter inactive, Anthrax LF inh2 inactive, BoNT A protease inactive and BoNT-F LC inh inactive.
Screening Cc1c(C(=O)N2CCN(C(c3ccccc3)c3ccccc3)CC2)oc2ccccc12 returned Autofluor counter inactive, Anthrax LF inh2 inactive, BoNT A protease inactive and BoNT-F LC inh inactive.
`CCNc1nc(Oc2ccc(C(=O)OC)cc2)nc(SC)n1` gave Autofluor counter 22097, Anthrax LF inh2 inactive, BoNT A protease inactive and BoNT-F LC inh inactive.
`CC(OC(=O)C1CC=CCC1C(N)=O)C(Cl)=C(Cl)Cl` (stereo not drawn) gave Autofluor counter 22015, Anthrax LF inh2 inactive, BoNT A protease inactive and BoNT-F LC inh inactive.
For CCOC(=O)c1c(C)[nH]c(C)c1C(=O)CSc1ncccn1 the results were Autofluor counter 21577, Anthrax LF inh2 inactive, BoNT A protease inactive and BoNT-F LC inh inactive.
For O=C(Nc1cccnc1)c1c(F)cccc1F the results were Autofluor counter 16636, Anthrax LF inh2 inactive, BoNT A protease inconclusive and BoNT-F LC inh inactive.
`Cc1cc(C)c(OCCN2C(=O)NC(C)(C)C2=O)c(Cl)c1` gave Autofluor counter 22616, Anthrax LF inh2 inactive, BoNT A protease inactive and BoNT-F LC inh inactive.
Screening CCOC(=O)N1CCN(Cc2nc3c(c(=O)[nH]c(=O)n3C)n2Cc2cc(C)ccc2C)CC1 returned Autofluor counter 20382, Anthrax LF inh2 inactive, BoNT A protease inconclusive and BoNT-F LC inh inactive.
`CCOC(=O)c1ccccc1NC(=O)c1cccs1` gave Autofluor counter 17478, Anthrax LF inh2 inactive, BoNT A protease inactive and BoNT-F LC inh inactive.
`Cn1c(SCC(=O)NC2CC2)nnc1-c1ccc(Cl)cc1` gave Autofluor counter inactive, Anthrax LF inh2 inactive, BoNT A protease inactive and BoNT-F LC inh inactive.
CC(=O)N1CC=C2C(C#N)=C(N)C(C#N)(C#N)[C@H](c3ccoc3)[C@H]2C1 was read as Autofluor counter 23512, Anthrax LF inh2 inactive, BoNT A protease inactive and BoNT-F LC inh inactive.
`O=C(Nc1cccnc1)c1ccccc1-c1nc(-c2ccccc2F)no1` gave Autofluor counter 21936, Anthrax LF inh2 inactive, BoNT A protease inactive and BoNT-F LC inh inactive.
For CCOC(=O)c1c(C)c(C(=O)NCc2cccs2)c(C)n1CC the results were Autofluor counter 20405, Anthrax LF inh2 inactive, BoNT A protease inactive and BoNT-F LC inh inactive.
Screening CC(=O)Oc1ccc(/C=c2\sc3ncnn3c2=O)cc1 returned Autofluor counter 22478, Anthrax LF inh2 inactive, BoNT A protease inactive and BoNT-F LC inh inactive.
Screening COC(=O)c1ccccc1NC(=O)C1CC(=O)N(c2ccccc2)C1 (stereo not drawn) returned Autofluor counter 22918, Anthrax LF inh2 inactive, BoNT A protease inactive and BoNT-F LC inh inactive.
Cc1cc(N2CCN(c3ccccc3)CC2)n2nnnc2n1 was read as Autofluor counter inactive, Anthrax LF inh2 inactive, BoNT A protease inactive and BoNT-F LC inh inactive.
Screening CCn1c(CSc2nc(C)cc(C)n2)nnc1SCC(=O)Nc1nc(-c2ccccc2)cs1 returned Autofluor counter 16261, Anthrax LF inh2 inactive, BoNT A protease inactive and BoNT-F LC inh inactive.
`COc1ccc(C2=NO[C@@H]3C(=O)N(c4ccc5c(c4)OCCO5)C(=O)[C@H]23)cc1OC` gave Autofluor counter inconclusive, Anthrax LF inh2 inactive, BoNT A protease inactive and BoNT-F LC inh inactive.
`CCN1CCN(S(=O)(=O)c2ccc(Cl)c(C(=O)N(C)CC(=O)Nc3c(C)cccc3C)c2)CC1` gave Autofluor counter inactive, Anthrax LF inh2 inactive, BoNT A protease inactive and BoNT-F LC inh inactive.
Cn1c(C(=O)N[C@@H](C(=O)O)c2ccccc2)cc2cc(F)ccc21 was read as Autofluor counter inactive, Anthrax LF inh2 inactive, BoNT A protease inactive and BoNT-F LC inh inconclusive.
Screening CC(C)C(C)NC(=O)COn1nnc2ccc(S(=O)(=O)N3CCOCC3)cc21 (stereo not drawn) returned Autofluor counter inconclusive, Anthrax LF inh2 inactive, BoNT A protease inactive and BoNT-F LC inh inactive.
`CCOC(=O)c1cccc(S(=O)(=O)N(CCO)Cc2cc3cc(OC)ccc3[nH]c2=O)c1` gave Autofluor counter inactive, Anthrax LF inh2 inactive, BoNT A protease inactive and BoNT-F LC inh inactive.
`CCOC(=O)C1CCCN(C(=O)CC(c2ccccc2)c2ccccc2)C1` (stereo not drawn) gave Autofluor counter inactive, Anthrax LF inh2 inactive, BoNT A protease inactive and BoNT-F LC inh inactive.
Screening O=C(c1cc(Cl)cc(Cl)c1)N1CCOCC1 returned Autofluor counter 20304, Anthrax LF inh2 inactive, BoNT A protease inactive and BoNT-F LC inh inactive.
For Cn1c(=O)[nH]c(=O)c2c1nc(CN1CCN(c3ccc(F)cc3)CC1)n2CCc1ccccc1 the results were Autofluor counter inactive, Anthrax LF inh2 inactive, BoNT A protease inactive and BoNT-F LC inh inactive.
Screening C=CCn1c(=O)c2c(nc3n2CCN3c2cccc(Cl)c2C)n(C)c1=O returned Autofluor counter 16780, Anthrax LF inh2 inactive, BoNT A protease inactive and BoNT-F LC inh inactive.
`O=c1c2ccccc2nc(SCc2cc(F)cc3c2OCOC3)n1Cc1ccco1` gave Autofluor counter 24180, Anthrax LF inh2 inactive, BoNT A protease inactive and BoNT-F LC inh inactive.
CCOC(=O)C1CN(S(=O)(=O)c2ccccc2)C1 was read as Autofluor counter inactive, Anthrax LF inh2 inactive, BoNT A protease inactive and BoNT-F LC inh inactive.

Screening data as filed in PubChem.
